A selection: hits, their analogues and other compounds. The true share with any hit is near 4.8%.
CSC inhib – cancer stem cell inhibition; cancer stem cell-like cells viability, luminescence; inhibition, % at 7.5 µM; 300,000 tested, 1.1% active; in the data active = inhibition above about 75%; tested in HMLE shEcad cells
MPTP inh – blocks calcium-induced mitochondrial swelling; isolated mouse mitochondria, Ca2+ swelling absorbance, 30 min; inhibition, % at 10 µM; 360,000 tested, 1.4% active;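 active = inhibition of 50% or more, scaled per plate between neutral and stimulator controls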;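 note: 0% = DMSO wells given calcium and 100% = 1 mM EGTA wells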
Mdm2 MdmX PPI – disrupts the human Mdm2-MdmX interaction. inhibition, % at 8 µM. 330,000 tested, 3% active. SaOS-2 split-luciferase Mdm2/MdmX complementation, luminescence. AID 485346. O15151+Q00987;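 active = inhibition of at least 50% at 8 µM in the primary screen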
Target sequence (O15151 whole entry, looked up): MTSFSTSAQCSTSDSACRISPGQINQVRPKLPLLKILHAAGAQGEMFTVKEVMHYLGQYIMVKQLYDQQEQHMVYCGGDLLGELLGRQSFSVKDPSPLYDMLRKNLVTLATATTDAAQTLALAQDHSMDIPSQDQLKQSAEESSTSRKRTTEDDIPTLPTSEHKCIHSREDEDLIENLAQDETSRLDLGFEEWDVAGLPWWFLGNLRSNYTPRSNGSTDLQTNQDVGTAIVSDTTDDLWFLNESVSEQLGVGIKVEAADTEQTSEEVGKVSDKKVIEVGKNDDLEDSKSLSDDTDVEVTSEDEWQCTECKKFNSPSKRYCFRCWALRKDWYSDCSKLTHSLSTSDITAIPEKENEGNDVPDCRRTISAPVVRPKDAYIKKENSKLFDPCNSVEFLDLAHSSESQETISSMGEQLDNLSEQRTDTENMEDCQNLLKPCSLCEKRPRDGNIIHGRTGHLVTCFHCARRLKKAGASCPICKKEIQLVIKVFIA
Target sequence (Q00987 whole entry, looked up): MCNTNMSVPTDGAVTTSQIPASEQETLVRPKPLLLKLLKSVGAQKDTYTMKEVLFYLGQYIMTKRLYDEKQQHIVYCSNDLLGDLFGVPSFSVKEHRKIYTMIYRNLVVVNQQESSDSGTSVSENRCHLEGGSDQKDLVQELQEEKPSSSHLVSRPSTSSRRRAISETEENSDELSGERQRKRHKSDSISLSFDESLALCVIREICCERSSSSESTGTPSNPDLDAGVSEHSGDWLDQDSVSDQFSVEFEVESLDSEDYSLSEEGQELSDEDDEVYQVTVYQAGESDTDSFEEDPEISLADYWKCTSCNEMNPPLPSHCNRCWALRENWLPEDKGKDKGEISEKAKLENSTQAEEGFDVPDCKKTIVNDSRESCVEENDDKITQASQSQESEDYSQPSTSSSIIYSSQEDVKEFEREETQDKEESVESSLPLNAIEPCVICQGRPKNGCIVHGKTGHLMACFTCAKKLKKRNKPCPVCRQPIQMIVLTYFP
Beta apoptosis – blocks beta cell apoptosis. INS-1E cytokine-induced death, ATP luminescence, 48 h; percent of positive-control rescue, neutral wells zero. protection from apoptosis, % (test concentration not listed). 300,000 tested, 0.8% active. AID 435005;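 active = Every replicate reaches about 75%, or at least half do and their mean reaches it too, limit read from the data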;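 note: 0% = cytokine-treated negative control wells and 100% = positive control rescue; higher means more ATP so stronger rescue from cytokine killing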
Calb FLC – C. albicans growth modulation with fluconazole; AID 1979; C. albicans CaCi-2 (fluconazole-resistant clinical isolate) + fluconazole, Alamar Blue growth, 48 h; growth inhibition, % (no concentration beside the values); 300,000 tested, 0.57% active;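 active = growth inhibition above about 58% in most replicates, limit read from the data, passing the limit was not always enough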;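 note: all wells also contain fluconazole at 8 µg/ml as a sub-toxic cotreatment; 0% = median of DMSO wells and 100% = median of geldanamycin control wells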
Mdm2-MdmX conf – human Mdm2/MdmX binding inhibition, confirmed; luminescent assay; 10,000 tested, 55% active; inhibition, % at 8 µM; shares compounds with Mdm2 MdmX PPI; in the data active = inhibition above about 40%
FLuc counter – inhibits full-length luciferase, flagging false Mdm2/MdmX hits; SaOS-2 full-length luciferase counterscreen, luminescence; 6,200 tested, 77% active; AID 504607; inhibition, % at 8 µM; shares compounds with Mdm2 MdmX PPI;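 active = mean inhibition at 8 µM reaching about 37%, which flags the compound as non-specific, limit read from the data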;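 note: p53-null SaOS-2 cells with luciferase driven by a doxycycline-inducible promoter; compound on cells about two nights before reading with doxycycline added after day one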
* marks the source's active call; other numbers are inactive results; · = no result given.

SMILES	CSC inhib	MPTP inh	Mdm2 MdmX PPI	Beta apoptosis	Calb FLC	Mdm2-MdmX conf	FLuc counter
C/C(=N/NC(=O)c1sc(=S)n(C)c1C)c1ccccc1	-6	2	53*	-5	11	5	·
Cc1ccc(C)c(CN2CCC(CNC(=O)Nc3ccc(Cl)cc3)CC2)c1	19	13	44	14	3	·	·
N=c1c2c(ncn1CCCO)Oc1c(ccc3ccccc13)C2c1ccccc1 (stereo not drawn)	50	-3	62*	19	12	31	·
CN(C)c1ccc(CNc2nc3cc(-c4ccc(F)cc4)sc3c(=O)n2C)cc1	·	2	·	·	·	·	·
Cc1ccc(N2C(=O)NC(NS(=O)(=O)c3ccccc3)(C(F)(F)F)C2=O)cc1C (stereo not drawn)	-9	-1	14	0	-2	·	·
CN1CCN(CCNC(=O)c2ccc3nc(-c4ccc(F)cc4)c(-c4ccc(F)cc4)nc3c2)CC1	-1	2	54*	2	-10	29	·
O=C(Nc1cccc2[nH]ncc12)c1ccc(F)cc1	-14	1	60*	-15	-4	74*	25
COc1ccc(/C=C/C(=O)Nc2sc(Cc3ccccc3)c(C)c2C(N)=O)cc1	9	2	64*	2	1	34	114*
Cc1ccc(N(C(=O)CNC(=O)c2ccco2)C(C(=O)NC2CCCC2)c2cccnc2)cc1F (stereo not drawn)	-3	0	16	-5	3	·	·
CC(C)Oc1ccc(C(=O)NN2C(=O)NC3(CCCCC3)C2=O)cc1	·	1	-8	3	·	·	·
Cc1ccc(NCC(=O)N=Nc2c(O)[nH]c3ccc([N+](=O)[O-])cc23)cc1	-10	·	18	3	-1	·	·
Cc1ccc(S(=O)(=O)c2nc(S(=O)(=O)c3ccccc3)sc2N2CCN(CCO)CC2)cc1	·	-2	53*	·	2	11	·
CO/N=C\CC(=O)Nc1ccc(Oc2ccccc2)cc1	1	-2	52*	-9	-38	63*	73*
COCCNCCCCOc1ccccc1-c1ccccc1	2	1	30	3	-3	·	·
COc1ccc(C(=O)NC2CCCc3c2cnn3-c2cc(F)cc(F)c2)c(OC)n1 (stereo not drawn)	1	0	20	-2	3	·	·
CC(=O)c1c(C)[nH]c(C(=O)OCC(=O)Nc2cc(C(F)(F)F)ccc2N2CCOCC2)c1C	-5	2	51*	7	-11	32	·
N=C1C(c2nc3ccccc3s2)=C(O)CN1NC(=O)c1ccccc1[N+](=O)[O-]	10	-1	54*	-1	14	1	·
CC(C)c1cc(Cn2c3ccccc3c(=O)n2C(C)C)on1	·	-1	·	·	·	·	·
Cc1cc(C(=O)COC(=O)c2ccc[nH]c2=O)c(C)n1-c1ccccc1F	3	1	-17	3	1	·	·
Cc1c(Cc2ccccc2)sc(/N=C/c2ccc3ccccc3c2)c1C(N)=O	49	7	·	4	·	·	·
CCCCn1c(SCC(=O)N2c3ccccc3Sc3ccccc32)nc2c1c(=O)n(C)c(=O)n2C	3	-9	59*	17	-6	20	·
Cc1ccc2oc(C(F)(F)C(F)F)cc(=O)c2c1	-12	0	25	-6	-9	·	·
COC(=O)c1cc(-c2ccc(OC)c(OC)c2)c2c(=O)[nH]c(=O)n(C)c2n1	0	1	50*	-6	6	22	·
CC(=O)NC(c1ccc(C)cc1)c1cc(Cl)c2cccnc2c1O (stereo not drawn)	18	1	87*	6	-3	77*	21
COc1cccc(NS(=O)(=O)NC(=O)c2cn(C)c3ccccc23)c1	1	-1	20	-3	15	·	·
SMILES	CSC inhib	MPTP inh	Mdm2 MdmX PPI	Beta apoptosis	Calb FLC	Mdm2-MdmX conf	FLuc counter
O=C(Nc1ccc(NC(=O)c2ccc(Cl)c(S(=O)(=O)N3CCOCC3)c2)cc1)c1ccccc1	-10	1	58*	-6	-3	45*	48*
O=C(Nc1nnc(-c2ccco2)o1)c1cccc(Cl)c1	19	0	28	-4	87*	·	·
COc1cc(-c2nc(C(=O)NC3CCN(Cc4ccccc4)CC3)cc3c2[nH]c2ccccc23)cc(OC)c1OC	-7	-2	79*	36	-1	56*	50*
CN1Cc2c(N3CCOCC3)nc3sc(C(=O)c4ccccc4)c(N)c3c2CC1(C)C	-3	-5	59*	0	-5	24	·
CCSc1nnc(NC(=O)c2nc(S(=O)(=O)Cc3ccc(F)cc3)ncc2Cl)s1	103*	1	69*	-29	3	26	·
COc1ccc(NC(=O)CN2C(=O)CSC(C)C2=O)cc1 (stereo not drawn)	-9	-2	10	-1	-5	·	·
Fc1ccccc1/C=N/NC(=S)Nc1ccc(Cl)cc1Cl	64	2	80*	13	36	72*	90*
CN(C)Cc1ccccc1C(O)(c1ccccc1)c1ccccc1	5	0	14	-4	-6	·	·
CS(=O)(=O)Nc1ccc(F)cc1	·	0	·	·	·	·	·
COc1ccc(NC(=O)Nc2cc(C)cc(C)c2)cn1	-7	19	18	-3	1	·	·
COc1cccc(/C=C2\SC(=S)N(CCC(=O)N3CCCCC3CCO)C2=O)c1 (stereo not drawn)	20	1	77*	-33	-1	45*	40*
Cc1ccc2c(c1)C(=O)N1[C@H]3c4cc(C)ccc4OC[C@@H]3[C@H](c3ccccc3)[C@]1(C)C(=O)N2	43	-2	54*	7	·	43*	38*
N#CCCN(C(=O)CCl)c1cccc(Cl)c1	21	0	100*	-44	15	92*	54*
CCOC(=O)[C@]12CCCC=C1N(Cc1ccc(Cl)cc1Cl)C(=O)[C@H](CC(=O)N1CCOCC1)C2	·	0	·	·	·	·	·
COc1ccc(N(C)S(=O)(=O)c2cccc(C(=O)OCC(=O)N(C)c3ccccc3)c2)cc1	·	0	10	-1	·	·	·
Cc1nn(Cc2ccc(Cl)cc2Cl)c(C)c1NC(=O)CCl	-6	0	78*	-9	0	92*	62*
O=c1c2ccccc2sc2ccc(C#CC3(O)CCCCC3)cc12	-6	0	94*	6	18	94*	25
CCCN(CCC)c1ncnc2nc[nH]c12	-20	-2	72*	-10	3	64*	35
CCCCC(=O)NC(c1ccccc1)c1ccc2cccnc2c1O (stereo not drawn)	110*	0	72*	99*	89*	88*	50*
C/C(Cn1ncc(N2CCOCC2)c(Cl)c1=O)=N\O	-9	-1	11	-3	-3	·	·
